This assay relates to wheat germ agglutinin (Triticum aestivum), Alexa647-labelled. Put plainly: Alexa647-WGA lectin binding to printed small molecules – biochemical, small-molecule microarray, 635/667 nm fluorescence, artefact control for SMM control-protein annotation, profiling panel (AID 1140).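 Also: score merges 667 nm feature emission with signal to noise over triplicate slides.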 As to conditions: WGA-A647 binding, 635 nm fluorescence, higher = more signal.
For the molecule `C=C(C)C1C(=C)CN([C@H](CO)c2ccccc2)C1=O` (stereo partly specified), the composite z-score is -0.187.
As for `COc1ccc(C(O)C2C=CC3C(=O)N(c4ccccc4)C(=O)C3N2Nc2ccccc2F)cc1OCc1ccccc1` (stereo unspecified), the figure is 1.18.
As for `COCCCNC(=O)[C@@]1(Cc2ccccc2)N=C(c2ccc(OCCCO)cc2)O[C@H]1c1ccccc1`, the figure is 1.11; as for `CC(C)C(CO)N1C(=O)[C@@H]2[C@H]3C(=O)OCC=C[C@H]3OC23C=CCN(C(C)C)C(=O)[C@@H]13` (stereo partly specified), -0.131.
In the case of `[N-]=[N+]=Nc1ccccc1[C@H]1OC(c2ccc(OCCCO)cc2)=N[C@@]1(Cc1ccccc1)C(=O)O` it was 0.611; in that of `Cc1ccc(S[C@]2(C(=O)NC(C)C)CC(=O)N(Cc3ccccc3Cl)[C@@H]2c2ccc(CO)cc2I)cc1`, 0.648.
The molecule `CN(C)CCCCCCNC(=O)[C@@H]1C[C@@H]2C(=O)N[C@@H](CCCCN)C(=O)N2[C@@H]1c1cccc(OCCO)c1` yielded a composite z-score of 1.62.
For the molecule `CC(C)(C)OC(=O)CC[C@]12N=C(c3ccc(OCCCO)cc3)O[C@H]1c1ccccc1N(CCS(=O)(=O)c1ccccc1)C2=O`, the composite z-score is 1.08.
For `COCCn1c(C(=O)N2CCCC2)cc2c1C[C@H]1CN(C(=O)c3ccccc3)[C@@](Cc3ccc(F)cc3)(C(=O)OC)[C@@H]21`, the composite z-score turned out to be 0.845.
As for `CC1CC/C=C\[C@H]2OC34C=CCN(C(C)(C)C)C(=O)[C@H]3N(CCCCCCO)C(=O)[C@@H]4C2C(=O)O1` (stereo partly specified), the figure is -0.872; as for `COCCOC(=O)N1C(=O)[C@@]2(c3cc(C#Cc4ccc(OC)cc4)ccc31)[C@H](C(N)=O)[C@H]1C(=O)O[C@H](c3ccccc3)[C@H](c3ccccc3)N1[C@@H]2c1ccccc1OCCO`, 0.901; as for `O=C1OCCC/C=C\[C@H]2OC34C=CCN(c5ccc6ccccc6c5)C(=O)[C@H]3N(CCCCCCO)C(=O)[C@@H]4C12` (stereo partly specified), -0.0279.
As for `COc1ccc([C@H]2C[C@H]3C(Br)=C[C@@H]2C(=O)[C@]32CO2)cc1`, the figure is -0.138; as for `COCCOC(=O)N1C(=O)[C@@]2(c3cc(C#CCCO)ccc31)[C@H](c1ccc(OCCO)cc1)N1[C@H](c3ccccc3)[C@H](c3ccccc3)OC(=O)[C@H]1[C@@H]2C(=O)N1CCN(c2ncccn2)CC1`, 0.624; as for `Cc1ccc(C(C)CC(O)C2C=CC3C(=O)N(C)C(=O)C3N2NC(=O)OC(C)(C)C)o1` (stereo unspecified), 0.563.
As for `C=CC[C@@]1(C(=O)N(C)C)N=C(c2ccc(OCCCO)cc2)O[C@@H]1c1ccccc1N=[N+]=[N-]`, the figure is 1.33; as for `COCCOC(=O)N1C(=O)[C@@]2(c3cc(C#CCCO)ccc31)[C@H](C(=O)Nc1nc3ccccc3s1)[C@H]1C(=O)O[C@H](c3ccccc3)[C@H](c3ccccc3)N1[C@@H]2c1ccc(OCCO)cc1`, 0.482.
With `O=C(c1ccccc1)N1Cc2ccccc2[C@@H]2OC(c3ccc(OCCCO)cc3)=N[C@]2(Cc2ccccc2)C1=O`, the composite z-score worked out at 0.765.
In the case of `NCCCCCNC(=O)[C@@H]1C[C@@H]2C(=O)N[C@@H](Cc3ccccc3)C(=O)N2[C@@H]1c1cccc(OCCO)c1` it was 1.12; in that of `COc1ccc([C@H]2OC[C@@H]3CC4(CC=CC4)C(=O)N32)cc1`, -0.284.
As for `CN1C(=O)C2C=CC(C(O)Cc3ccccc3)N(Nc3ccccc3)C2C1=O` (stereo unspecified), the figure is 1.12; as for `[N-]=[N+]=NCc1ccccc1[C@@H]1OC(c2ccc(OCCCO)cc2)=N[C@]1(Cc1ccccc1N=[N+]=[N-])C(=O)N1CCOCC1`, 1.13; as for `COc1ccc(CCNC(=O)[C@@]2(Sc3ccc(C)cc3)CC(=O)N(C3CCCCC3)[C@@H]2c2ccc(CO)cc2I)cc1`, 0.396.
As for `[N-]=[N+]=NCc1ccccc1[C@@H]1OC(c2ccc(OCCCO)cc2)=N[C@]1(CCS(=O)(=O)c1ccccc1)C(=O)NCc1ccccc1`, the figure is 1.27; as for `O=C1OCC=C[C@H]2OC34C=CCN(CCN5CCOCC5)C(=O)[C@H]3N(CCCO)C(=O)[C@@H]4[C@@H]12` (stereo partly specified), 0.114.
Molecule `CCc1oc(CC[C@@H](CO)NC(=O)NCCn2cc(C3(O)CCCCC3)nn2)c(C(=O)OC)c1C(=O)OC` displayed a composite z-score of 0.074.
In the case of `COC(=O)[C@@]1(Cc2ccc(F)cc2)[C@H]2c3cc(C(=O)N(C)C)n(Cc4nc5ccccc5[nH]4)c3C[C@H]2CN1C(=O)c1ccccc1` it was 0.488; in that of `COc1ccc(CCN2C(=O)[C@@]3(c4ccc([N+](=O)[O-])cc4)CC(=O)N(C4CCCCC4)[C@@H]3c3ccc(CO)cc32)cc1`, -0.569; in that of `O=C(O)[C@@]1(CCS(=O)(=O)c2ccccc2)COC(c2ccc(OCCCO)cc2)=N1`, -0.0996.
As for `CC(C)C[C@@H]1NC(=O)[C@H]2C[C@@H](C(=O)NCCCCCCN)[C@@H](c3ccc(O)cc3)N2C1=O`, the figure is 0.0592.
In the case of `CCCC[C@H]1OB(O)C[C@H]2C1=C(COc1ccccc1)C[C@H]1C(=O)N(C)C(=O)[C@H]12` it was 0.0686; in that of `O=C1O[C@H](c2ccccc2)[C@H](c2ccccc2)N2[C@H]1[C@@H](C(=O)N1CCN(c3ncccn3)CC1)[C@]1(C(=O)Nc3ccc(C#CC4=CCCCC4)cc31)[C@H]2c1ccc(O)cc1`, 0.605.
Turning to `C#CCN(CC=C(C)C)[C@H](CO)c1ccccc1`, the composite z-score is -0.196.
The molecule `Cc1ccc(S[C@]2(C(=O)NCCN3CCOCC3)CC(=O)N(Cc3ccccc3Cl)[C@@H]2c2ccc(CO)cc2)cc1` registered a composite z-score of 0.193.
With `O=C1NC(=O)C2C1C=CC(C(O)Cc1ccccc1)N2Nc1ccc(Cl)cc1Cl` (stereo unspecified), the composite z-score was 0.834.
In turn, `C=CCOC(=O)[C@@H]1[C@H]2C(=O)O[C@H](c3ccccc3)[C@H](c3ccccc3)N2[C@H](c2ccc(OCCOC(=O)[C@@H]3C[C@@H]4C(=O)N5CCC[C@H]5C(=O)N4[C@@H]3c3ccc(O)cc3)cc2)[C@@]12C(=O)Nc1ccc(I)cc12` displayed a composite z-score of 0.635.

The record behind these values is PubChem BioAssay.
